# High-throughput results (PubChem BioAssay)
# The sample as a whole holds a higher share of hits than the screen did.
# Pf Dd2 growth – Plasmodium falciparum Dd2 growth inhibition. P. falciparum Dd2 growth, SYBR Green, 72 h. 120,000 tested, 4.3% active. Potency, µM (highest dose often 28.9 µM), most hits filed as inhibitors; active means well fitted inhibition curve with a large enough effect; further: nearly all actives have a fitted effect of over 65% in size
#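 Readout: SYBR Green fluorescence, 485 nm excitation, 535 nm emission, after ~16 h lysis at 37C. Before that, Dd2-infected red cells (2.5% hematocrit) grew 72 h with compound, 29 uM top final concentration.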
# Numbers stand for hits; – = inactive; ! = a repeat was not active.
SMILES,Pf Dd2 growth
Cc1cnc(C(=O)NCCc2ncc(C)n2C2CC2)cn1,–
CCCC(=O)N1Cc2ccccc2CC2(CCN(Cc3cccnc3)C2)C1 (stereo not drawn),11µM
COCCN1CCOC[C@H]2CCN(C(=O)CCC3CCCC3)C[C@H]21,–
O=C(N[C@@H]1CN(c2ncccn2)C[C@H]1CO)c1ccoc1,–
O=C(NC1CCCC1)c1ccc2nnc(-c3cncc(Cl)c3)n2c1,–
CN(Cc1ccccc1)c1ncccc1CNC(=O)c1ccnn1C,–
O=C(NCC(O)c1ccccc1C(F)(F)F)c1cccc(-n2cnnc2)c1 (stereo not drawn),–
CN1CCN(C(=O)c2ccc3c(c2)N(Cc2ccc(F)cc2)C(=O)c2ccccc2S3=O)CC1 (stereo not drawn),4µM
Cc1ccc(N2CC(c3noc(-c4ccccc4C)n3)CC2=O)cc1 (stereo not drawn),–
Cc1cc(C(=O)NCCCOC(C)C)c2c(C3CCNC3)noc2n1 (stereo not drawn),–
CCC1Oc2ccc(NC(=O)c3ccccc3)cc2CN(Cc2cc(F)cc(F)c2)C1=O (stereo not drawn),–
COc1ccc(C(=O)N2CCOCC3(CN(Cc4ccccc4)C3)C2)c(OC)n1,0.89µM
O=C(O)c1ccc(-c2nc3ccncc3[nH]2)cc1,1.3µM!
COCC1CN(C(=O)CCc2cccc(OC)c2)CC12CCNCC2 (stereo not drawn),–
CN(C)C[C@@H]1CN(C)C[C@H]1NC(=O)c1ccccc1OC(F)(F)F,–
O=c1[nH]c(C2CCCN(Cc3cccc4ccccc34)C2)nn1-c1ccccc1 (stereo not drawn),–
CS(=O)(=O)N1C[C@@H](COc2ccccc2)[C@H](C(N)=O)C1,–
CCCC(=O)N1CCC2(CC1)C(=O)N(CC)c1ccccc12,–
COc1ccc(CN2C(=O)[C@@H]3C[C@@H](CN3Cc3ccc(S(C)(=O)=O)cc3)Oc3ccccc32)cc1,–
O=C(CN1C(=O)C2(SCC(=O)N2c2cccc(Cl)c2)c2ccccc21)NC1CCCCC1 (stereo not drawn),12.6µM
O=C(NC1CCCCC1)C1CN(C(=O)c2ccccc2Br)CC12CCOCC2 (stereo not drawn),–
Cc1nn2c(c1-c1ccccc1Oc1ccccc1)N(C(=O)C1CCC1)CCC2,–
O=C(CCC[C@@H]1[C@H]2CCCN3CCC[C@@H](CN1C(=O)C1(c4ccccc4)CC1)[C@@H]23)NCC1CC1,13µM
Cc1ccc(C(C)NC(=O)CNC23CC4CC(CC(C4)C2)C3)cc1 (stereo not drawn),6.31µM
CCC(=O)N1CCC(n2c(C)cnc2-c2ccncc2)CC1,–
SMILES,Pf Dd2 growth
CCOC(=O)c1ccccc1NC(=O)CN1C(=O)NC2(CCOCC2)C1=O,–
CCCc1nnc([C@H]2CCN(Cc3ccc(NC(C)=O)cc3)C2)o1,–
O=C1NC[C@H]2CN(Cc3cccs3)CCN12,–
COc1cc(C)c2c(c1C)C[C@H](C(C)C(=O)NCc1cccs1)CC2 (stereo partly drawn),11µM
COc1ccccc1N1CCN([C@@H]2[C@H](O)[C@H](CO)O[C@@H]2CNC(C)C)CC1,–
O=C(c1ccsc1)N1CCC2(CC1)CN(C1CCC1)CC2CO (stereo not drawn),–
CCNC(=O)[C@@H]1C[C@H](NC(=O)c2cc(C)on2)CN1Cc1cnn(CC)c1,–
Cc1cc(C)nc(CNC2CCN(c3nc(C)nc4sccc34)CC2)n1,–
COc1cccc(N2CC(C(=O)NC(C)C)NC2=O)c1 (stereo not drawn),–
COCCCNC(=O)c1ccc2c(c1)n(Cc1cccc(F)c1)c(=O)c1ccnn12,–
CC(C)N1CC2CCC(C1)N2Cc1cccc(Cl)c1,–
Cc1cc(-n2c(SCc3ccccc3F)nc3[nH]ncc3c2=O)ccc1Cl,–
COc1ccc(CCNC(=O)CSC2=Nc3ccccc3C3=NC(CCC(=O)NCc4ccccc4)C(=O)N23)cc1OC (stereo not drawn),–
COCCOC1CCOC2(CCN(C(=O)Nc3cccc(F)c3)CC2)C1 (stereo not drawn),–
c1ccc([C@@H]2CN(Cc3cccnc3)C[C@H]2COc2ccncc2)nc1,–
Cc1ccccc1CN1Cc2nc(N3CCCC3)ccc2OCC1=O,10µM
CNC(=O)[C@@H]1C[C@H](Oc2ccccc2)CN1C(=O)CCc1ccccc1,–
N#Cc1ccc(CN2CC[C@H](c3nnc(Cc4ccccc4)o3)C2)cc1,–
COCCN(C)C[C@@H]1CN(C(=O)c2cc3ccccc3s2)C[C@@H]1CO,–
CN(Cc1ccccc1)c1ccc(C(=O)N2CCC(CN3CCCC3=O)CC2)cn1,–
CCOC(=O)N1CCc2c(sc3c2c(=O)n(-c2ccc(Cl)cc2)c(=O)n3CC(=O)c2ccc(F)cc2)C1,–
O=C(CC[C@@H]1CNC(=O)[C@@H]2C[C@H](NCc3ccc(OC(F)(F)F)cc3)CN12)Nc1ccccc1,–
c1ccc(-c2ccc3ncc(Nc4cccnc4)n3n2)cc1,1.6µM
COc1cccc(CC2(CO)CCCN(C(=O)c3cn4ccsc4n3)C2)c1 (stereo not drawn),–
O=C1CC(c2ccccc2)N(C(=O)CNS(=O)(=O)c2ccccc2)CCCCCN1 (stereo not drawn),–
SMILES,Pf Dd2 growth
Cc1ccc(C(=O)N2CCC3(CC2)NC(=O)N(Cc2ccccc2)C3=O)cc1F,–
O=C1[C@H]2CN(Cc3ccc(Cl)cc3)C[C@H]2C(=O)N1CCc1ccccc1,–
Cc1cccc(-n2cc(CN3CC[C@H](CO)[C@@H](O)C3)cn2)c1,–
CCCCCNC(=O)Cc1csc2nc(C)c(-c3cc(C)n(-c4cccc(C)c4)n3)c(=O)n12,–
Cc1cc(C)n(CC(=O)N[C@@H]2CN(Cc3ccccn3)C[C@H]2CN(C)C)n1,–
Cc1nc(-c2ccc(C)c(S(=O)(=O)N3CCC(C(=O)Nc4ccc(Cl)cc4)CC3)c2)no1,11.2µM
NS(=O)(=O)c1ccc(C(=O)N2CCCC(c3ccn[nH]3)C2)cc1 (stereo not drawn),–
CN1C(=O)CS(=O)(=O)C12CCN(C(=O)c1ccc3c(c1)OCO3)CC2,–
O=C1CCC(CCC(=O)N2CCN(c3ccccc3)C(=O)C2)(Cc2ccc(F)cc2)N1 (stereo not drawn),–
O=C(NCc1cccs1)c1cc2n(n1)CC(c1ccc3c(c1)OCO3)OC2 (stereo not drawn),–
O=c1c2oc3ccccc3c2n(Cc2ccccc2)c(=O)n1Cc1ccc2c(c1)OCO2,–
COCCN1CC(CO)C2(CCN(C(=O)CC3CCN(C(C)=O)CC3)CC2)C1 (stereo not drawn),–
O=C(NCc1nnc2cc(-c3nc(C4CC4)no3)ccn12)c1cccc(Cl)c1,–
COc1cccc(CN2CCCC3(COc4ccccc4C(=O)N3)C2)c1 (stereo not drawn),11.2µM
Cc1cccc(C)c1OCC(=O)N(Cc1ccco1)Cc1ccco1,–
O=C(c1ccc(C(F)(F)F)cc1)N1CCC2(C1)C(=O)N(c1ccccc1)c1ccccc12 (stereo not drawn),10µM
CC1=C[C@@H](CNC(=O)Cc2ccccc2)[C@H](C(C)C)C[C@H]1Cc1nc2ccncc2[nH]1,–
CCC(=O)N1Cc2ccccc2CC2(CCN(Cc3ccncc3)C2)C1 (stereo not drawn),–
O=C(NCc1ccncc1)c1cc(C2CC2)nc2c1c(C1CCCN1)nn2-c1ccccc1 (stereo not drawn),8.9µM
Cn1c(CCNC(=O)Cn2nc3c(cc2=O)CCCCC3)nc2ccccc21,–
CCSc1ncc(Cl)c(C(=O)N2CCN(c3ccccc3OC)CC2)n1,–
FC(F)(F)c1ccccc1-c1cc(-c2cccnc2)c2cncn2c1,–
